# Assay results as given in PubChem BioAssay (Tox21).
# Records with an inconclusive call do not appear. Values without a mark were called inactive. Activity calls are given as the source filed them. Calls follow the shape of the dose curve; as a rule, active = well fitted cell-killing curve with a large enough effect in the repeat runs; inconclusive = weak or mixed curves, or effect the other way; inactive = flat fitted curve, though single readings scatter.
# Test: cAMP Responsive Elements (CRE) small molecule antagonists, cell-based qHTS assay: qHTS cell viability counter screen (AID 2060913); also: nearly all actives have a fitted effect of over 40% in size
# Settings: CRE-bla HEK293T viability, CellTiter-Glo luminescence, 5 h; series mostly up to 92.4 µM; viability change, negative = cytotoxic: at the top concentration
# Outline: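 Steps: cells plated and held 18 hrs at 37 C/5% CO2; compounds and NKH477 (0.25 uM final) added; 3 hrs incubation; reporter substrate read; CellTiter-Glo added to measure cytotoxicity by luminescence.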
# % is scaled to controls: 0 for no effect and ±100 for the full control effect; potency is read from the fitted curve at half-maximal effect.
Structure (SMILES),"viability change, negative = cytotoxic",Potency
CC(NC(CCc1ccccc1)C(=O)O)C(=O)N1C(=O)N(C)CC1C(=O)O (stereo not given),3.62% [at 42.5 µM],–
CCC1(CO)COCOC1,3.25%,–
COc1ccc(CCN(C)CCCN2CCc3cc(OC)c(OC)cc3CC2=O)cc1OC,1.93% [at 42.5 µM],–
COc1cc2nc(N3CCN(C(=O)c4ccco4)CC3)nc(N)c2cc1OC,3.29% [at 18.9 µM],–
c1ccc(C[n+]2cccc3ccccc32)cc1,-1.23%,–
NC=O,–,inactive
CCCCC(CC)COC(=O)CS (stereo not given),–,inactive
C=CC(OCC)OCC,-2.17%,–
Oc1cc2ccccc2cc1O,-3.33%,–
CCCCCOc1ccccc1/C(=C\SC)n1ccnc1,-10.2% [at 42.5 µM],–
NC(=O)COCCN1CCN(C(c2ccccc2)c2ccc(Cl)cc2)CC1 (stereo not given),0% [at 42.5 µM],–
Cc1cccnc1,–,inactive
O=C(OCc1ccccc1)c1ccc(O)cc1,–,inactive
O=C(c1ccccc1)c1ccc(O)cc1O,–,inactive
C=C[Si](OC(=C)C)(OC(=C)C)OC(=C)C,10.8%,–
NC(=O)OCC(COC(N)=O)c1ccccc1,–,inactive
O=C1CCN(c2ccccc2)N1,4.43%,–
C=CC1CC2C=CC1C2 (stereo not given),5.14%,–
CC(=O)CCC=C(C)C,–,inactive
Brc1ccccc1-c1ccccc1,0.051%,–

Structure (SMILES),"viability change, negative = cytotoxic",Potency
CCO[Si](CCC#N)(OCC)OCC,–,inactive
N[C@@H](CCC(=O)N[C@@H](CS)C(=O)NCC(=O)O)C(=O)O,4.12% [at 18.9 µM],–
COc1ccc(COC(C)=O)cc1,–,inactive
CCCCCCCCCCCCCCCCCCOCCO,-9.04% [at 18.9 µM],–
Nc1nc(N)nc(-c2ccccc2)n1,–,inactive
OC1CCCCC1c1ccccc1 (stereo not given),0.598%,–
CNS(=O)(=O)CCc1ccc2[nH]cc(C3CCN(C)CC3)c2c1,-3.04% [at 42.5 µM],–
CCCCNc1ccc(NCCCC)c2c1C(=O)c1ccccc1C2=O,6.2% [at 18.9 µM],–
Nc1ccc(Cl)c(N)c1,–,inactive
Cc1c(C)c2c(c(C)c1OC(=O)CCC(=O)OCCO)CC[C@@](C)(CCC[C@H](C)CCC[C@H](C)CCCC(C)C)O2,0.0573% [at 42.5 µM],–
CC(C)C(=O)OCC(C)(C)C(O)C(C)C (stereo not given),4.92%,–
N#CCCOCCOCCC#N,-1.35%,–
CN(C)c1ccc(C=O)cc1,2.09%,–
Cn1sccc1=O,–,inactive
O=C(O)c1c(O)c(-c2ccccc2)nc2ccccc12,-6.11% [at 42.5 µM],–
CC(O)CN(CCCN(C)C)CCCN(C)C (stereo not given),0.412%,–
C/C=C/C=C/CCCCCCCO,10.6%,–
CC/C(=C(/c1ccc(O)cc1)c1ccc(OCCN(C)C)cc1)c1ccccc1,–,37.6 µM (active)
CC(O)Cn1cnc2c1c(=O)n(C)c(=O)n2C (stereo not given),1.17% [at 42.5 µM],–
COc1ccnc(CS(=O)c2nc3ccc(OC(F)F)cc3[nH]2)c1OC (stereo not given),6% [at 42.5 µM],–
